Hits are enriched below; roughly 2.9% of the tested compounds scored in any of these assays.
POLH inh: blocks human DNA polymerase eta activity; Q9Y253; recombinant Pol eta, fluorescent DNA replication assay; Potency, µM (highest dose often 114 µM), for inactives: top-dose activity change, negative = inhibition, actives largely listed as inhibitors; 1.2% of 390,000 active; AID 588591; also: potency is read from the fitted curve at half-maximal effect; % is scaled to controls: 0 for no effect and ±100 for the full control effect
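Pol eta (10 nM) was preincubated with compounds for 15 min at room temperature, after which fluorescent replication substrate (50 nM final) was added to start the reaction. Fluorescence was read kinetically at 0 and 10 min.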
Pol kappa inh: inhibitors of human DNA polymerase kappa | Q9UBT6 | 0.53% of 400,000 active | Potency, µM (doses to about 107 µM), inactives show at the highest dose activity, negative = inhibition, most hits filed as inhibitors | purified Pol kappa, fluorescent DNA synthesis assay, 10 min; also: potency is read from the fitted curve at half-maximal effect; % is scaled to controls: 0 for no effect and ±100 for the full control effect
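10 nM Pol kappa preincubated 15 min at room temperature with compounds, then reaction started with substrate at 50 nM final. Fluorescence read kinetically at 0 and 10 min; buffer-only wells served as negative control.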
PI5P4K alpha inh: PI5P4K alpha (human) kinase inhibition; P48426; PI5P4Kalpha enzyme, ADP-Glo luminescence, 60 min; hits give low values; max response, %; 1.2% of 330,000 active; AID 652105; active = max response of -50% or lower; inconclusive = between -30% and -50%; inactive = -30% or higher; also: value at the top dose of about 77 µM; % is scaled to controls: 0 for no effect and ±100 for the full control effect
Target sequence (P48426 whole entry, looked up): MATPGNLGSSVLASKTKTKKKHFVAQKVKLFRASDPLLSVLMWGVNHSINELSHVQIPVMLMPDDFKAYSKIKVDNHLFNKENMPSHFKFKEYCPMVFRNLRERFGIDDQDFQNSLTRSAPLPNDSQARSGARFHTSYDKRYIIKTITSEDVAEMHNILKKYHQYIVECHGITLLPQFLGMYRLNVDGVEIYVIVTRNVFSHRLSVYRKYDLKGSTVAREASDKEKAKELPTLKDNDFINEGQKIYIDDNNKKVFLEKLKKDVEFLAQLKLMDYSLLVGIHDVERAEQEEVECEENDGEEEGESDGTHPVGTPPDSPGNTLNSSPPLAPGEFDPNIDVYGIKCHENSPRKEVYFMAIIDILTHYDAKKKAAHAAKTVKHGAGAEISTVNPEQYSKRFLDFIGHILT
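ADP-Glo luminescence end-point read after a 60 min room-temperature kinase reaction of PI5P4Kalpha plus substrate, initiated with ATP at 5 microM final. Buffer: 0.038 M HEPES pH 7.4, EGTA, 0.1% CHAPS, 5% DMSO.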
POLI inh: inhibitors of human DNA polymerase iota; AID 588590; 1% of 390,000 active; Pol iota fluorescent replication assay, 10 min; Potency, µM (doses to about 115 µM), for the others: at the highest dose activity, negative = inhibition, usual class: inhibitors; also: potency is read from the fitted curve at half-maximal effect
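Pol iota at 10 nM preincubated 15 min with compounds at room temperature; reaction started with fluorescent substrate, 50 nM final. Fluorescence read kinetically at 0 and 10 min; buffer-only wells as negative control.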
12-LOX inh: inhibitors of human 12S-lipoxygenase ALOX12; P18054; purified 12hLO, xylenol orange hydroperoxide absorbance; Potency, µM (titrated, usually from 108 µM), without a hit: top-dose activity change, negative = inhibition, usual class: inhibitors; 1.1% of 580,000 active; AID 1671190; also: potency is read from the fitted curve at half-maximal effect; % is scaled to controls: 0 for no effect and ±100 for the full control effect
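Purified human 12hLO at 150 nM in 25 mM Hepes, 0.01% Triton X-100, pH 7.0, preincubated 15 min at room temperature with compound. Reaction started with 40 uM arachidonic acid, 30 min at room temperature. Hydroperoxide measured by Fe-xylenol orange, 573/405 nm absorbance ratio.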
Pol beta inh: DNA polymerase beta (human) inhibition; Pol beta primer extension/strand displacement, fluorescence kinetic; Potency, µM (titrated, usually from 114 µM), for the others: top-dose activity change, negative = inhibition, actives largely listed as inhibitors; 1.3% of 340,000 active; AID 485314; also: potency is read from the fitted curve at half-maximal effect; % is scaled to controls: 0 for no effect and ±100 for the full control effect
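Kinetic readout of DNA synthesis with strand displacement by Pol beta. Compound and 10 nM enzyme sit 15 min at room temperature; 50 nM substrate starts the reaction, read immediately and at 10 min.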
Numbers without * were called inactive; ? = inconclusive; nt = no result given; ! = not confirmed by another sample; [ ] = another dose, or the depositor's remark. Unless noted, calls follow the shape of the dose curve; as a rule, active = well fitted inhibition curve with a large enough effect; inconclusive = small, poorly fitted or top-dose-only effect, or another doubt; inactive = no such curve, though single readings can be large or run the other way.

SMILES | POLH inh | Pol kappa inh | PI5P4K alpha inh | POLI inh | 12-LOX inh | Pol beta inh
O=C(Cc1ccc(S(=O)(=O)N2CCCC2)s1)N1CCOCC1 | ? | -13% | 4 | ? | 0% | 45µM*
O=C(O)c1cccc(NC(=S)NC(=O)c2ccc(-c3ccccc3)cc2)c1 | -13% | -8% | 2 | 31% | ? | 18%
Cc1ccc(S(=O)(=O)N2CCn3cccc3C2c2ccccc2)cc1 (centres undefined) | nt | nt | nt | nt | -4% | nt
COC(=O)C1=CC(=O)C=C(OC)[C@@]12Oc1cc(C)cc(OC)c1C2=O | nt | nt | nt | nt | 4.5µM* | nt
NC(=S)NNc1ccc(Cl)c(Cl)c1 | 5% | -9% | -11 | ? | 16µM* | -5%
Cc1ncc(-c2ccc(C)c(S(=O)(=O)N3CCN(c4cccc(Cl)c4)CC3)c2)o1 | nt | nt | nt | nt | -14% | nt
NC(=O)c1cc[n+](CC2=C(C(=O)O)N3C(=O)[C@@H](NC(=O)[C@H](c4ccccc4)S(=O)(=O)[O-])[C@@H]3SC2)cc1 | nt | 4.2µM* | nt | nt | nt | nt
C/C(=N\Nc1ccc([N+](=O)[O-])cc1)c1ccc(N)cc1 | -15% | -13% | -7 | 17% | ? | -1%
Cc1cc(C)c2c(CC(=O)O)c(C)[nH]c2c1 | 11% | -7% | 2 | 31% | 50µM* | ?
O=C(Cn1cnc([N+](=O)[O-])n1)c1ccc(O)c(O)c1 | ? | ? | -4 | 7.1µM* | ? | ?
O=C1C=CC(=Nc2ccc(F)cc2)O1 | -10% | -6% | -18 | 14% | -4% | nt
C#CCOCCOCCOCCNc1nc(N2CCN(C(=O)CCCCCCCCCCNC(=O)[C@H](CCCCN)n3cc(CCO)nn3)CC2)nc(N2CCN(C(=O)CCCCCCCCCCNC(=O)[C@@H]([C@H](C)O)n3cc(C)nn3)CC2)n1 | ? | 21% | -84* | ? | nt | nt
CNC(=O)c1ccccc1OCc1coc(-c2cccc(F)c2)n1 | nt | nt | nt | nt | -3% | nt
CCc1oc2ccccc2c1C(=O)c1cc(Br)c(O)c(Br)c1 | -18% | -18% | -9 | 16% | 45µM*! | 50µM*
COCCNC(=O)c1cc(-c2ccc(C)cc2)nc2ccccc12 | nt | nt | nt | nt | -5% | nt
Cc1cc(C2C(C#N)=C(N)OC3=C2C(=O)CCC3)c(C)s1 (centres undefined) | 12% | -4% | -13 | 9% | -11% | 22%
Cc1cc2oc(C(=O)Nc3ccc(S(=O)(=O)Nc4ncccn4)cc3)c(C)c2cc1Cl | 1% | -17% | 2 | 9% | -8% | -2%
CCCSc1cc(N2CCOCC2)nc(-c2ccccc2Cl)n1 | -10% | -6% | 4 | -5% | -21% | 79µM*
CCCCCCCCC1CCC(=O)O1 (centres undefined) | nt | nt | nt | nt | -6%[176 µM] | nt
Cc1ccc(SCc2cc(=O)c3c(=O)n(-c4ccccc4)[nH]c3[nH]2)cc1 | -3% | ? | -62* | 22µM* | 35µM* | 35µM*
CC1=Nc2ccc(C)cc2/C1=C/c1c(N)n2nc(CC(=O)N3CCOCC3)sc2nc1=O | -20% | -6% | -17 | 26% | ? | -1%
COc1cccc(NC(C)c2nc3scc(-c4cccs4)c3c(=O)[nH]2)c1 (centres undefined) | nt | nt | nt | nt | 13% | nt
N#CC1=C(N)SC(N)=C(C#N)C1c1ccc([N+](=O)[O-])cc1 | -2% | -6% | -84* | ? | ? | 1%
CCOC(=O)c1c(C)[nH]c(C(=O)C(C)Sc2ccc(Cl)cc2)c1C (centres undefined) | ? | -26% | 16 | 2% | 12% | 1%
COc1ccc(S(=O)(=O)N2CCN(c3ccccc3F)CC2)cc1-c1noc(C)n1 | -14% | -17% | nt | 88% | 2% | 8.9µM*
SMILES | POLH inh | Pol kappa inh | PI5P4K alpha inh | POLI inh | 12-LOX inh | Pol beta inh
CC(C)S(=O)(=O)N1CC(Oc2ccc(-c3noc(-c4cccnc4)n3)cc2)C1 | nt | nt | nt | nt | -4% | nt
C=CCSc1ncccc1C(=O)O | -18% | -11% | nt | 100µM* | -8% | 0%
CCN(Cc1nc2ccccc2c(=O)[nH]1)C(=O)CNC(=O)c1ccc(Cl)cc1 | nt | nt | nt | nt | -3% | nt
CCOc1ccc(C(=O)Nc2ccc(N3CCN(C(=O)c4ccco4)CC3)cc2)cc1Br | ? | -9% | 3 | 25µM* | ? | nt
CC1=Nc2ccccc2/C1=C/c1c(N)n2c(S(=O)(=O)CC(C)C)nsc2nc1=O | 40µM* | -31% | -65* | 19% | -23% | ?
O=C(NNC(=O)c1cc2cc3ccccc3nc2s1)c1cccc(C(F)(F)F)c1 | ? | ? | -25 | ? | 0% | 22µM*
O=c1cc(-c2ccc(O)cc2)oc2cc(O)c([C@@H]3O[C@H](CO)[C@@H](O)[C@H](O)[C@H]3O)c(O)c12 | 9% | -10% | 12 | 2% | -20% | nt
CN(C)NC(=S)NC1CC2CCC1C2 (centres undefined) | -14% | -18% | 0 | 12% | 18µM* | 2%
COC(=O)c1c(-c2ccccc2)csc1NC(=O)CN1CCOCC1 | nt | nt | nt | nt | 28% | nt
COc1ccc(C(=O)COC(=O)CCn2c(C)csc2=O)c(OC)c1 | ? | nt | -65* | nt | -23% | nt
Cc1cc(-c2ccco2)c(C#N)c2nc3ccccc3n12 | 10µM* | ? | ? | ? | -12% | 8.9µM*
Cc1ccc(C(=O)NC(C)C2CCCO2)cc1 (centres undefined) | nt | nt | nt | nt | -2% | nt
CCOC(=O)N1CCC(N2Cc3cccc(C(=O)NCc4ccc5c(c4)OCO5)c3C2=O)CC1 | ? | -51% | -28 | 45µM* | -13% | 25µM*
Cc1ccc(NC(=O)Cn2c(=O)oc3ccccc32)cc1Cl | 0% | -23% | -1 | 92% | 15% | 40µM*
Oc1ccc(/C=N/N2CCN(C3c4ccccc4-c4ccccc43)CC2)cc1 | -17% | 1% | 10 | -23% | -8% | -15%
Cc1c(Cl)cnc(NC(=O)COC(=O)c2ccc3ncsc3c2)c1Cl | ? | -10% | -22 | ? | ? | -14%
CCCNC(=O)NC1=C(C#N)C(C)(C)Cc2ccccc21 | nt | nt | nt | nt | 5% | nt
S=c1[nH]nc(-c2cc(-c3ccco3)[nH]n2)n1-c1ccccc1 | 6% | -1% | -10 | 7% | 22µM* | 11%
COc1ccc(OC)c(NC(=O)c2cc(-c3cc(C)ccc3O)n[nH]2)c1 | -28% | -7% | 2 | 25µM* | 1% | -28%
O=C(NC(NNc1ccc([N+](=O)[O-])cc1)(C(F)(F)F)C(F)(F)F)c1ccc(F)cc1 | -13% | -25% | -71* | -4% | ? | -15%
COCCNC(=O)c1cc2sc3ccccc3c2s1 | -8% | 4% | -2 | 14% | 7% | 0%
Cc1ccc2c(c1)/C(=C/c1ccncc1)c1cc3ccccc3nc1-2 | nt | nt | nt | nt | 20% | nt
CN(C)c1ccc(/C=C/c2sc3ccccc3[n+]2CCCCI)cc1 | nt | 50µM* | nt | 79µM* | nt | nt
CCN(CC)c1nc2ccccc2nc1C(C#N)S(=O)(=O)c1ccc(C)cc1 (centres undefined) | nt | nt | nt | nt | 14µM* | nt
